Source: PubChem BioAssay (National Center for Advancing Translational Sciences (NCATS))
Sm TGR inh: S. mansoni TGR enzyme inhibition | Q962Y6 | purified TGR, DTNB reduction, TNB absorbance 405 nm | Potency, µM (top dose mostly 114 µM), inactives show at the highest dose activity change, negative = inhibition, hits mostly inhibitors | actives 3% (n = 360,000) | AID 485364; also: potency is read from the fitted curve at half-maximal effect; nearly all actives have a fitted effect of over 60% in size
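Kinetic colorimetric format: TGR-catalysed, NADPH-driven DTNB reduction monitored via TNB absorbance. Enzyme dispensed at 20 nM; compound exposure 15 min at room temperature before reaction start.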
Pf growth 48h: P. falciparum growth inhibition at 48 hours (one generation); P. falciparum luciferase growth in erythrocytes, 48 h; Potency, µM (series often up to 28.7 µM), for the others: top-dose activity change, negative = inhibition, most hits filed as inhibitors; actives 5.9% (n = 310,000); AID 504832; also: potency is read from the fitted curve at half-maximal effect
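Luminescence readout; reporter = integrated firefly luciferase in P. falciparum. RBC culture at 2% hematocrit, 0.1% parasitemia final, 37 C/5% CO2; decreased signal taken as growth inhibition.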
HCMV antiviral: inhibitors of human cytomegalovirus | HFF cells, HCMV-luciferase reporter, 72 h; hits give low values | activity change, negative = inhibition, % at 57.5 µM | actives 4.5% (n = 410,000) | AID 1259415; in the data active = activity change below about -60%; inconclusive = no clear call, values can overlap the other calls; inactive = above about -39%
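Two-dose cell screen: HFF monolayers treated with compounds and infected with luciferase-expressing HCMV at 1 PFU/cell, 72 h at 37C, then lysed for luciferase measurement.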
Giardia FBPA inh: blocks Giardia fructose-bisphosphate aldolase activity; actives 0.71% (n = 290,000); Potency, µM (doses to about 59.6 µM), without a hit: top-dose activity, negative = inhibition, usual class: inhibitors; purified Giardia FBPA; AID 2451; A8B2U2; also: potency is read from the fitted curve at half-maximal effect; nearly all actives have a fitted effect of over 55% in size
Target sequence (A8B2U2 whole entry, looked up): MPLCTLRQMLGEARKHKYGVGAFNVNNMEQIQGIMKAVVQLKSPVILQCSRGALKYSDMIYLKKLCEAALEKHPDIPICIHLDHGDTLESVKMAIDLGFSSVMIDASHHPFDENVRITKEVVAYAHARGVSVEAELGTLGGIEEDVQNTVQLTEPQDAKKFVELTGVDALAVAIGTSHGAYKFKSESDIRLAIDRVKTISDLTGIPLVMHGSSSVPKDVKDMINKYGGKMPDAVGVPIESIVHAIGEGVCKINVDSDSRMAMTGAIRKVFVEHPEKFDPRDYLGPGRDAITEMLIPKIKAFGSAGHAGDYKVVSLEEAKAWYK
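Giardia FBPA (40 nM reagent) was preincubated 10 min at RT with compound (up to 57.5 uM final), then substrate plus GAPDH/TPI/NAD/arsenate coupling system with diaphorase/resazurin was added; resorufin fluorescence (525/598 nm) was read after 20 min.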
Pf growth 96h: P. falciparum growth inhibition at 96 hours. Potency, µM (series often up to 28.7 µM), inactives show at the highest dose activity change, negative = inhibition, usual class: inhibitors. P. falciparum luciferase reporter growth, 96 h. actives 6.9% (n = 320,000); also: potency is read from the fitted curve at half-maximal effect
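96 h incubation, 37 C, 5% CO2, of luciferase-reporter P. falciparum-infected RBCs (2% hematocrit, 0.05% parasitemia final) with test compounds; endpoint luminescence.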
The depositor's hits bear a star; ? = inconclusive; · = no result shown; [ ] = another dose, or the depositor's remark. Hits are enriched below; roughly 14% of the tested compounds scored in any of these assays. Unless noted, calls follow the shape of the dose curve; as a rule, active = well fitted curve in the direction sought with a large enough effect; inconclusive = small, poorly fitted or top-dose-only effect, or another doubt; inactive = no such curve, though single readings can be large; an effect the other way counts as inactive or inconclusive. % is scaled to controls: 0 for no effect and ±100 for the full control effect.

SMILES	Sm TGR inh	Pf growth 48h	HCMV antiviral	Giardia FBPA inh	Pf growth 96h
COc1ccc(C(c2nnnn2C(C)(C)C)N2CCN(c3nc4ccccc4s3)CC2)cc1 (centres undefined)	-14%	?	28	-1%	1%[5.75 µM]
COc1ccc(-c2[nH]ncc2CN2CCC(C(=O)N3CCOCC3)CC2)c(F)c1	8%	15%	-63*	3%	?
CCOCCCNC(=S)Nc1ccc2nc(N3CCOCC3)cc(C)c2c1	-36%	-25%	-26	-22%	15µM*
Cc1ccc(C(c2nc3ccccc3[nH]2)n2c(-c3ccccc3)nc3ccccc32)cc1 (centres undefined)	·	·	59	·	·
CC(C)(C)OC(=O)N1CCN(C(=O)Cn2cc(CCO)nn2)CC1	4%	56%	64	9%	86%
COc1cccc(CC2(CO)CCCN(Cc3cc(F)ccc3-n3cccn3)C2)c1 (centres undefined)	-4%	13µM*	-19	1%	36%
O=C(COc1ccc(Cl)cc1)NCCc1csc(-c2ccc(C(F)(F)F)cc2)n1	-4%	·	-39	·	·
CCC(=O)N1N=C(c2ccc(Cl)cc2)CC1c1ccco1 (centres undefined)	-6%	2%	-4	0%	-3%
COc1ccc(NC(=O)N2CCc3nc(COc4ccccc4)c4c(c3C2)CO[C@@H](C)C4)cc1	·	·	·	0%[12.9 µM]	·
Cc1ccc(CNC(=O)CS(=O)(=O)Cc2nc(-c3ccccc3C)oc2C)cc1	2%	·	-61*	·	·
COc1ccc(/C=C/C(=O)Nc2ccc(-c3nnc4n3CCCCC4)cc2)c(OC)c1	-10%	-11%	-74*	9%	-20%
CCC(=O)N1CCc2cc(OC)c(OC)cc2C1COc1ccc(C(=O)OC)cc1 (centres undefined)	-12%	10µM*	30	5%	?
COc1ccccc1N1CCN(c2ncnc3c2nc2n3CCCC2)CC1	3%	·	-25	·	·
Cc1ccccc1C(=O)NC(CC(C)C)C(=O)Nc1ccc(F)c([N+](=O)[O-])c1 (centres undefined)	0%	-4%	-104*	3%	?
COc1ccccc1-c1ccc(/C=C2/C=C(CC(C)C)OC2=O)o1	35µM*	-1%	-7	-9%	-22%
COc1cccc(Nc2c(F)c(F)c(F)c(F)c2C(=O)O)c1	2%	-7%	23	22%	13µM*
COc1ccc(-n2c(/C=C/c3ccc(O)c(O)c3)nc3ccccc3c2=O)cc1	-32%	5.2µM*	?	-28%	2.3µM*
O=C(CCCNC(=O)c1ccc(Cl)cc1)NCc1ccccc1F	5%	-9%	3	-8%	-2%
CCn1c(SCC(=O)N2CC(C)OC(C)C2)nc2c([nH]c3ccccc32)c1=O (centres undefined)	1%	6.6µM*	36	·	?
COc1ccc(CNC(=O)C2CCN(S(=O)(=O)c3ccc4c(c3)C(C)(C)C(=O)N4C)CC2)cc1	5%	?	-29	7%	13%
Cc1cc(C)c2c(=O)[nH]c(SCC(=O)c3ccc(F)c(C)c3)nc2n1	-1%	29%	-103*	1%	22%
CC(NC(=O)CCNS(=O)(=O)c1cccc2nsnc12)c1ccccc1 (centres undefined)	-4%	7%	-24	-1%	2.9µM*
CC1CN(C(=S)Nc2ccc(F)cc2F)CC(C)O1 (centres undefined)	-8%	10%	16	-1%	22%
Cc1ccc(C2=C(CC(=O)O)C(=O)CC2)cc1	-19%	22%	27	5%	4.7µM*
O=C(COc1ccc(Cl)cc1)Nc1cc(S(=O)(=O)N2CCCCC2)ccc1N1CCCCC1	-11%	12µM*	-7	2%	2.3µM*
SMILES	Sm TGR inh	Pf growth 48h	HCMV antiviral	Giardia FBPA inh	Pf growth 96h
CCCCC/C=C\C/C=C\C/C=C\C/C=C\CCCC(=O)O[C@@H](CO)COCCCCCCCCCCCCCCCC	·	·	·	-2%	·
O=CN1CCc2c([nH]c3ccccc23)C1c1cccc2cccnc12 (centres undefined)	·	·	·	-2%	·
O=C(OCc1ccc([N+](=O)[O-])cc1)c1cc([N+](=O)[O-])ccc1N1CCOCC1	-35%	?	-27	·	?
COC(=O)c1cc2sccc2n1Cc1nc(-c2ccc(C)cc2)oc1C	-11%	·	-16	·	·
COC(=O)c1ccccc1NC(=O)CSc1nncn1C	-5%	12µM*	33	1%	-4%
COc1ccc(C(=O)NCCc2nc3ccccc3[nH]2)cc1	-6%	·	?	·	·
C[C@@H](CN1C2=NC[C@H](Cc3ccc(O)cc3)N2C[C@H]1Cc1ccc(O)cc1)NC(=O)CCC1CCCCC1	-23%	7.4µM*	2	3%	1.7µM*
CCOc1cc(/C=N/NC(=O)C(=O)Nc2cc(Cl)ccc2C)ccc1O	7%	7%[5.75 µM]	?	4%	?
COc1ccccc1-c1nn(-c2ccccc2)cc1C(=O)N1CCN(C(=O)c2ccco2)CC1	0%	?	-6	·	-28%
Cc1ccc(C(=O)C2=C(O)C(=O)N(Cc3ccco3)C2c2ccc(N(C)C)cc2)o1 (centres undefined)	-23%	?	0	·	12µM*
Cc1csc(NC(=O)/C=C/c2ccco2)n1	50µM*	254%	47	-7%	184%
O=C(Cc1ccc(S(=O)(=O)N2CCOCC2)s1)Nc1cc(C(F)(F)F)cc(C(F)(F)F)c1	2%	?	-80*	·	?
CCC(CC)C(=O)N(C)c1c(C)nc2c(OCC(=O)N(C)C)cccn12	·	·	-12	·	·
CC(=O)c1ccc(-n2c(CCC(=O)O)ccc2-c2ccc(C)cc2)cc1	18µM*	4%	·	19%	-23%
Cn1nc(C(F)(F)F)c(-c2ccc(F)cc2)c1NC(=O)c1ccco1	2%	?	-3	4%	?
CCOc1cc2[nH]c(=S)n(Cc3ccc(C(=O)NCCN(CC)CC)cc3)c(=O)c2cc1OCC	12%	2.6µM*	-20	8%	-22%
COC(=O)C1=C2SCC(=O)N2C(N)=C(C#N)C1	0%	-4%	53	-4%	-10%
CSc1nsc(SCC(=O)NC2CCCCC2)n1	-11%	19%	63	4%	·
Cc1[nH]n(-c2ccc(Br)cc2)c(=O)c1/C=N/NC(=O)c1ccccc1	-5%	?	-98*	2%	?
CC1=C(C(=O)N2CCOCC2)C(c2ccsc2)C2=C(CCCC2=O)N1 (centres undefined)	45µM*	2%	-2	?	?
CC(=O)Oc1ccc(N2C(=O)C3C4C=CC(C5CC45)C3C2=O)cc1[N+](=O)[O-] (centres undefined)	10µM*	-5%	-16	-4%	20%
CSc1nnc(Nc2ccccc2C)s1	3%	·	35	-4%	9.3µM*
CCOC(=O)c1c(C)oc2c(F)c(F)c(F)c(F)c2c1=O	32µM*	-13%	-104*	-9%	14%
CCCn1nc(C(=O)Nc2ccc(N3CCOCC3)cc2)c2ccccc2c1=O	-3%	-13%	17	·	38%
